# Source: PubChem BioAssay AID2227 (Johns Hopkins Ion Channel Center, 2009)
# Out of some 310,000 compounds screened, about 1,300 (0.42%) were called active.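 The calls were made as follows: active = B-score of calcium response area above 5 SD of library B-scores, with initial fluorescence ratio within 5 SD of library; inactive = the rest.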 This excerpt belongs to a sample that is enriched for actives.
# Target: Short transient receptor potential channel 4 (Mus musculus) (UniProt Q9QUQ5)
# Assay: positive allosteric modulators of TRPC4, primary screen, cell-based, mouse TRPC4beta, HEK293 mu-opioid, Fluo-4 calcium (AID 2227);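 as to B-score: B-score of integrated fluorescence ratio over time as area under calcium response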
# Settings: DAMGO EC20, Fluo-4 Ca2+ flux, at 10 µM; stronger effect = higher value
# Chain of Short transient receptor potential channel 4 (Mus musculus) (Q9QUQ5 whole entry, looked up): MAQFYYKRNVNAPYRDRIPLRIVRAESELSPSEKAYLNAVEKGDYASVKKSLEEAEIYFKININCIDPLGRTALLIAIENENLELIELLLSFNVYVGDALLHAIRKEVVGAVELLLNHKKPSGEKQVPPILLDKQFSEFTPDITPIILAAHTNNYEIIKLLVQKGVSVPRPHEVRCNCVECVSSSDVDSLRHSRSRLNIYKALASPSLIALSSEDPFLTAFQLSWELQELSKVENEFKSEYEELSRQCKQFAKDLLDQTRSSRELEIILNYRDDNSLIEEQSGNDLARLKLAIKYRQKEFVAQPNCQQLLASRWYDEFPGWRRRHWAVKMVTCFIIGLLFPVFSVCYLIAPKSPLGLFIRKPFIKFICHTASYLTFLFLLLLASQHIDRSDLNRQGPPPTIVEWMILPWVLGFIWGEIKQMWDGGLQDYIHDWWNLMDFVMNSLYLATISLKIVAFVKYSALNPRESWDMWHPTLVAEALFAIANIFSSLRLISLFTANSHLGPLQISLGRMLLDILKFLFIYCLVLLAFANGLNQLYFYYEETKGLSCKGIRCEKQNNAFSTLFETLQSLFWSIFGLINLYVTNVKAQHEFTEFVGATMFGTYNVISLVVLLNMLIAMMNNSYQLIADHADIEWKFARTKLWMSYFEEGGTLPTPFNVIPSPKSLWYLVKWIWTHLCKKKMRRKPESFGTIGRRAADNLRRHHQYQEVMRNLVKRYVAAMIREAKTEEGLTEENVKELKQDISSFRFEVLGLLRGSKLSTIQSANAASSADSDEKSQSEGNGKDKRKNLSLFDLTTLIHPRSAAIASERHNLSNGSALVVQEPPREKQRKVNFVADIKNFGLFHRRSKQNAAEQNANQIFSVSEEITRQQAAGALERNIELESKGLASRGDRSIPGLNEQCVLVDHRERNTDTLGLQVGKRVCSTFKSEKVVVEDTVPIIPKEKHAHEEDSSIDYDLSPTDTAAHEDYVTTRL
row,SMILES,B-score
1,CC(C)CC(COCc1ccc(Cl)cc1)N1CCN(C(=O)c2ccc(C(F)(F)F)cc2)CCC1=O (stereo unspecified),inactive
2,O=C(NCc1cccc(Cl)c1)C1CCC(=O)N(C2CC2)C1 (stereo unspecified),inactive
3,Cc1cc(NC(=O)CCN2CCN(Cc3ccccc3)CC2)ccc1Br,20 (active)
4,CCc1ccc(/C=N/NC(=O)c2nnn(-c3nonc3N)c2CN2CCc3ccccc32)cc1,inactive
5,CCN(CCn1cccn1)Cc1cn[nH]c1-c1ccc(OC)cc1F,inactive
6,C(=N\n1cnnc1)/c1cccnc1,inactive
7,COC(=O)c1ccc(C(=O)OC)c(NC(=S)N2CCN(c3cc(Cl)ccc3C)CC2)c1,inactive
8,Cc1ccc(C)c(OCCC(=O)Nc2cccc(S(=O)(=O)N3CCCC3)c2)c1,inactive
9,CC(=O)OCCOCn1cnn2c(=O)c(Br)c(C)nc12,inactive
10,COc1cccc(/C=C/C(=O)OCC(=O)N2CCCc3ccccc32)c1,inactive
11,C=C(C)COc1ccc(-c2nc(N)ncc2-c2ccccc2OC)c(O)c1,22 (active)
12,O=C(COc1ccc(Cl)cc1)Nc1ccc2c(c1)OCO2,inactive
13,CCN1/C(=C\c2ccc3ccccc3[n+]2CC)Sc2cc(C)ccc21,13 (active)
14,COc1cc(Cl)c(S(=O)(=O)N2CCN(Cc3ccc4c(c3)OCO4)CC2)cc1Cl,37 (active)
15,CCc1c(C)nc(N)n2c(SCC(=O)NC3CCCCC3)nnc12,inactive
16,COCCCNC(=S)NC(=O)c1ccccc1,inactive
17,O=C(Nc1cccc(F)c1)c1coc(=O)c(Br)c1,inactive
18,COc1ccccc1C(=O)Nc1ccnn1C1CCN(Cc2cnn(C)c2)CC1,inactive
19,N#Cc1cccc(OC(=O)c2ccc3c(=O)n4c(nc3c2)CCC4)c1,inactive
20,Cc1[nH]n(-c2ccccc2)c(=O)c1N=Nc1ccccc1C(=O)N1CCCCC1,inactive
21,O=C(c1ccc(Cl)s1)N(Cc1nnc(-c2ccccc2Cl)o1)C1CC1,inactive
22,O=C(CN1CCN(S(=O)(=O)c2ccc(F)cc2)CC1)Nc1ccccc1F,inactive

row,SMILES,B-score
1,CC(C)c1nc(CNC(=O)CC2C(=O)NCCN2Cc2cccc(F)c2F)cs1 (stereo unspecified),inactive
2,CN(C)c1ccc(/C=C2\NC(=S)N(Cc3ccccc3)C2=O)cc1,14 (active)
3,O=S(=O)(NCCc1ccccc1)c1ccccc1,inactive
4,COc1nnc(-c2ccc(C)c(S(=O)(=O)N(C)C)c2)c2ccccc12,inactive
5,COc1cc(/C=C2/SC(=S)N(Cc3ccccc3)C2=O)cc(OC)c1O,inactive
6,COC(=O)c1ccccc1N=Nc1c(C)[nH][nH]c1=O,59 (active)
7,CN(N)c1nc(N2CCCC2)nc(N2CCCC2)n1,inactive
8,O=C(CSc1ccc(-c2ccc(Br)cc2)nn1)NCC1CCCO1 (stereo unspecified),inactive
9,C=CCSc1nnc(N2C(=O)C(O)=C(C(=O)c3ccco3)C2c2ccc(F)cc2)s1 (stereo unspecified),inactive
10,C/C(=N\NC(=S)NC1CCCCC1)c1ccc(C)o1,inactive
11,CCOc1ccc(Br)cc1S(=O)(=O)Nc1ccc(C(=O)OC(C)C(=O)N(C)c2ccccc2)cc1 (stereo unspecified),inactive
12,O=c1c2ccccc2oc2nc(C3CCCCC3)n(Cc3ccco3)c(=O)c12,29 (active)
13,COC(C[C@H](O)CC(=O)COCc1ccccc1)OC,inactive
14,Cc1cccc(CCNC(=O)Cn2ncc3c([nH]c4ccc(C)cc43)c2=O)c1,inactive
15,CCOc1ccc(Nc2nc(Cc3nnc(SCC(=O)c4ccc(C)cc4)o3)cs2)cc1,30 (active)
16,COc1ccc(C)cc1NC(=S)N1CCOCC1,inactive
17,CCn1cc(CN2CCN(CC(C)(C)C)C(CCO)C2)c2ccccc21 (stereo unspecified),inactive
18,CCN1CCN(c2c(Cl)cccc2NC(=O)c2ccc(Br)o2)CC1,11 (active)
19,CC1CCCCC1NC(=O)CO/N=C/c1ccc(OC(F)F)cc1 (stereo unspecified),inactive
20,COc1ccccc1N(C)S(=O)(=O)c1ccc(C(=O)NC2CCCCCC2)cc1,inactive
21,CCOc1ccccc1NC(=S)NC(=O)CCc1ccccc1,inactive
22,CCc1nc2oc3ccccc3c(=O)c2c(=O)n1Cc1ccc(OC)cc1,inactive

row,SMILES,B-score
1,O=C1C(=O)N(CCN2CCOCC2)C(c2cccc(Cl)c2)/C1=C(/O)c1ccc2c(c1)OCO2 (stereo unspecified),inactive
2,CCCC(C)c1nnc(NC(=O)C2CC(=O)N(c3ccc(OCC)cc3)C2)s1 (stereo unspecified),inactive
3,Cc1cc2cc3c(N)[nH]nc3nc2cc1C,11 (active)
4,CCOc1ccc(N2C(=O)/C(=C/c3ccc(C)o3)N(C)C2=S)cc1,inactive
5,O=c1c(-c2ccccc2Cl)c[nH]n1-c1ccccc1,inactive
6,CCOC(=O)N1CCN(C(=O)c2ccc(S(=O)(=O)Nc3cccc(C(F)(F)F)c3)cc2)CC1,inactive
7,Cc1cccc(C)c1NC(=O)C1(N(C(=O)c2ccccn2)c2ccc(O)cc2)CCCCC1,inactive
8,CCCCn1c(=S)[nH]c2ccccc2c1=O,inactive
9,Cc1ccc(CN(CC(=O)NC2CCCCC2)C(=O)c2csnn2)cc1,inactive
10,COc1ccc(-c2nnn(CC(=O)N(CCO)C(C(=O)NC3CCCC3)c3ccc(F)cc3)n2)cc1 (stereo unspecified),inactive
11,Cc1ccc(Cl)cc1N1CCN(C(=O)c2cccc3c(=O)c(C)c(-c4ccccc4)oc23)CC1,24 (active)
12,N#Cc1cc([N+](=O)[O-])ccc1NCC1CCCO1 (stereo unspecified),inactive
13,CS/C(=C\C(=O)c1ccco1)Nc1ccccc1Cl,inactive
14,O=C1c2ccccc2C(=O)c2c1cccc2N1CCN(C/C=C/c2ccccc2)CC1,inactive
15,NC(=O)CSc1nnc(NC(=O)c2ccc3ccccc3c2)s1,inactive
16,Cc1[nH][nH]c(=O)c1N=Nc1ccccc1,inactive
17,Cc1ccc(-c2nnn(CC(=O)N(Cc3ccco3)C(C(=O)NC(C)(C)C)c3ccncc3)n2)o1 (stereo unspecified),inactive
18,COCCNC(=S)N1CCC(NC(=O)C23CC4CC(CC(C4)C2)C3)CC1,inactive
19,Clc1c(OCCCn2ccnc2)ccc2ccccc12,15 (active)
20,COc1cc2c(C(=O)N3CCN(C)CC3)c(CSc3ccccc3)n(C)c2cc1Br,18 (active)
21,O=C(N/N=C/c1ccc(Cl)cc1)c1nc2ccc([N+](=O)[O-])cc2c(=O)[nH]1,inactive
22,O=C1c2cccc3cccc(c23)N1CN1CCN(c2ccccn2)CC1,10 (active)

row,SMILES,B-score
1,CCC(C)(C)NC(=O)c1cc([N+](=O)[O-])ccc1N1CCCCC1,inactive
2,CCOc1ccc(NS(=O)(=O)c2ccc(C)c(C(N)=O)c2)cc1,inactive
3,Cc1ccccc1CC1(CO)CCCN(Cc2ccc3c(c2)OCCO3)C1 (stereo unspecified),inactive
4,O=C(CN1CCN(c2ccccn2)CC1)N1CCc2ccccc21,inactive
5,Cc1ccc(NC(=O)c2cnc(SCC(=O)NCC3CCCO3)n(C)c2=O)cc1 (stereo unspecified),inactive
6,COC(=O)c1cc(S(=O)(=O)N2CCC(C(N)=O)CC2)oc1C,inactive
7,Brc1c(CSc2nncc3ccccc23)nc2ccccn12,inactive
8,COc1ccccc1NS(=O)(=O)c1ccc(C(=O)N2CCN(c3ccccc3O)CC2)cc1,inactive
9,CC(=O)Nc1ccc(C(=O)CSc2nnc(Cc3ccccc3)o2)cc1,inactive
10,O=c1cc(N2CCCCC2)c(-c2ccccc2)nn1Cc1cccc(F)c1,inactive
11,C=CCC1(C(=O)N(C)Cc2ccccc2)CCN(C(=O)OC(C)(C)C)CC1,inactive
12,COC(=O)c1c(CCl)noc1C(=O)NC(C)C,inactive
13,COc1ccc(S(=O)(=O)NCCCc2ccccc2)cc1,32 (active)
14,CCC(=O)/C(=C(/O)c1ccccc1)c1nc2ccccc2[nH]1,inactive
15,CC(NC(=O)COc1cccnc1[N+](=O)[O-])c1ccc(Cl)cc1Cl (stereo unspecified),inactive
16,CC[C@@H](C)[C@H](NC(=O)CCc1c(C)c2cc3c4c(oc3c(C)c2oc1=O)CCCC4)C(=O)O,inactive
17,O=C(NCc1ccccc1)c1ccc(S(=O)(=O)Nc2cccc(C(F)(F)F)c2)cc1,17 (active)
18,O=C(Nc1cccc(Cl)c1)c1cc([N+](=O)[O-])ccc1N1CCN(CCO)CC1,inactive
19,CCN(CC)CCOCCOc1ccc(Cl)c2ccccc12,21 (active)
20,COC(=O)c1cc(N2CCNCC2)nc2ccccc12,39 (active)
21,COc1ccccc1OCc1ccc(C(=O)N2CCN(C)CC2)o1,inactive
22,Cc1ccc(C(=O)COC(=O)c2cccc(N3C(=O)c4c(C)nc5ccccc5c4C3=O)c2)cc1C,inactive

row,SMILES,B-score
1,COc1nc(NC2CCCCC2)nc(N2CCCCCC2)n1,inactive
2,COc1ccc(/C=C2/S/C(=N/N=C3\CC4CCC3(C)C4(C)C)NC2=O)cc1 (stereo unspecified),inactive
3,COc1ccc(-c2cc(C(=O)N3CCN(Cc4ccc5c(c4)OCO5)CC3)on2)cc1OC,inactive
4,O=C(NCc1cccc(C(F)(F)F)c1)c1cccc(S(=O)(=O)N2CCN(Cc3ccccc3)CC2)c1,inactive
5,CSc1ccccc1NC(=O)CN(C)CC(=O)Nc1ccc(Cl)cc1[N+](=O)[O-],inactive
6,COc1ccc([N+](=O)[O-])cc1NC(=O)CC1SC(=Nc2cccc(C)c2C)N(/N=C(\C)c2ccc(C)cc2)C1=O (stereo unspecified),inactive
7,O=S(=O)(Nc1cccc(-n2cnnn2)c1)c1cnc(Cl)c(Cl)c1,inactive
8,CCCOc1ccccc1C1CC(=O)Nc2cc3c(cc21)OCO3 (stereo unspecified),14 (active)
9,Fc1ccccc1/C=N/Nc1cc(N2CCCCC2)ncn1,inactive
10,OCCNc1nc2ccccc2n1-c1ncnc2sc3c(c12)CCC3,inactive
11,CN(C)CCNc1ccc(-c2n[nH]c(=O)c3ccccc23)cc1[N+](=O)[O-],inactive
12,COc1ccccc1CNC(=O)C1CCN(S(=O)(=O)c2ccc3c(c2)CC(C)N3C(=O)C2CC2)CC1 (stereo unspecified),inactive
13,C/C(=N/NC(=O)CCc1ccccc1)c1ccco1,inactive
14,O=S(=O)(NCCCc1ccccc1)c1ccc(Br)cc1,inactive
15,O=C(Nc1nnc(SCc2c(Cl)cccc2Cl)s1)c1cccc([N+](=O)[O-])c1,inactive
16,O=C1c2ccccc2C(=O)c2c1cccc2N1CCN(Cc2ccccc2)CC1,14 (active)
17,Clc1ccc(CN2CCN(/N=C/c3cccnc3)CC2)cc1,12 (active)
18,COc1ccccc1CNS(=O)(=O)CC12CCC(CC1=O)C2(C)C (stereo unspecified),inactive
